MITF act: increases MITF-driven TRPM1 promoter luciferase signal. SK-MEL-5 TRPM1-promoter luciferase, 24 h; % of positive control, neutral wells = 0. activation, % at 12.5 µM. actives 0.75% (n = 300,000). AID 588334;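 active = mean activation of at least 80% with every replicate also reaching 80%; inconclusive = mean reaches 80% but some replicate falls short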
Wnt act: activates Wnt/beta-catenin signaling in a reporter cell assay; activator, plate reader; activation, % at 9.35 µM; actives 1.2% (n = 300,000); in the data active = activation above about 30%, passing the limit was not always enough; inconclusive = no clear call, values can overlap the other calls
CFTR F508del cor: CFTR F508del correction in bronchial cells; actives 0.36% (n = 350,000); CFBE cells, YFP halide quenching; stimulated with forskolin plus potentiator P3; % fluorescence drop versus neutral controls; activity (quench increase), % at 7.58 µM;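 active = mean added fluorescence quench of at least 8% versus neutral control, with both replicates also reaching 8%; inconclusive = only one of the mean or replicate conditions met; inactive = mean below 8% and not both replicates reaching 8%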;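 also: cells transiently co-express mutant CFTR-F508del with the halide-sensitive YFP; corrector assay measuring rescue of mutant channel to the surface after 24 h compound exposure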
Env fusion inh: inhibitors of HIV Env-mediated cell fusion. HeLa-JRFL Env/CEM21 cell fusion, luciferase. inhibition, % at 12.3 µM. actives 1.1% (n = 360,000);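 active = mean replicate inhibition score of at least 50 and every replicate individually at or above 50; inconclusive = only one of the two criteria met; inactive = mean below 50 and not all replicates reaching 50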
GSIS activator: GLuc luminescence reporter in INS-1E cells, primary screen for activators of glucose-dependent secretion of insulin; AID 743287; activation, % at 16.6 µM; actives 0.61% (n = 370,000); INS-1E GLuc reporter insulin secretion, 2-3 h;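 active = lowest replicate activation of at least 40%, so every replicate reaches that level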
Hits are given with their value; n = inactive; u = inconclusive; x = not tested or not shown; ! = not active in a repeat; [ ] = another dose, or the depositor's remark. An excerpt weighted towards active compounds, which were near 2.7% of everything screened.

SMILES	MITF act	Wnt act	CFTR F508del cor	Env fusion inh	GSIS activator
Nc1nnc(SCc2ccc([N+](=O)[O-])cc2)s1	n	n	n	n	n
O=C(C[C@@H]1C=C[C@H](NS(=O)(=O)c2ccc(F)cc2)[C@@H](CO)O1)NCc1ccccc1F	x	x	n	x	n
COC(=O)c1cc(C)nc(Nc2nc(C(N)Cc3ccc(Cl)cc3)cs2)n1 (stereo not drawn)	x	641	n	n	x
Cc1cccc(/N=C/c2sc3ccccc3c2O)n1	n	46.0	n	n	n
O=C(CN1CCN(c2ncc(C(F)(F)F)cc2Cl)CC1)N1CCN(c2ncc(C(F)(F)F)cc2Cl)CC1	n	x	x	94.7	n
CN(C)S(=O)(=O)c1cc(NC(=O)CSc2nn(-c3ccc(Cl)cc3)c(=S)s2)ccc1Cl	n	n	x	133	n
COc1cccc(CN2[C@@H]3CNC[C@H]2C3c2ccc(-c3ccc(C)cc3)cc2)c1 (stereo partly drawn)	x	x	n	x	n
COc1ccc(NC(=O)N(C)C[C@@H]2Oc3ccc(NS(=O)(=O)c4c(C)noc4C)cc3CC(=O)N([C@H](C)CO)C[C@@H]2C)cc1	x	x	n	n	n
O=C(C[C@@H]1C[C@H]2c3cc(NC(=O)Nc4ccc(C(F)(F)F)cc4)ccc3O[C@H]2[C@@H](CO)O1)NCc1cccnc1	x	x	n	n	n
O=[N+]([O-])c1ccc(N=NN(CCO)CCO)cc1	n	n	n	n	n
O=C(CN1CCOCC1)N[C@H]1CC[C@H](CCNC(=O)C2CCC2)O[C@@H]1CO	x	x	n	n	n
CCc1ccc(/C=C/C(=O)c2cc(Br)ccc(=O)c2O)cc1	n	x	x	x	n
COc1ccccc1C(=O)Nc1nc2ccccc2s1	x	n	n	79	n
CCOc1nc(N2CCOCC2)nc(C)c1[N+](=O)[O-]	n	33	n	n	n
COc1ccc(-c2coc3c(C(=O)NCc4ccc(C(F)(F)F)cc4)cccc23)c(C)c1	x	n	n	67	n
COc1ccc(C(=O)CSc2nnc(Cn3cnc4ccccc43)o2)cc1	x	n	x	106	x
Cc1ccc([N+](=O)[O-])cc1NC(=O)c1ccccc1	n	n	n	n	n
C[C@H]1CN([C@@H](C)CO)S(=O)(=O)c2ccc(C3=CCCCC3)cc2O[C@@H]1CN(C)C(=O)Cc1ccncc1	x	x	8.5	x	n
O=C1c2cccnc2C(Nc2ccc(F)c(Cl)c2)N1Cc1cccs1 (stereo not drawn)	n	n	n	n	66
C=CCC[C@H](Cc1ccc(F)cc1)C(=O)O[C@H](CNC(=O)[C@@H](CC=C)CC(=O)N(CCO)Cc1ccccc1)c1ccccc1	n	n	n	129	n
Oc1[nH]c2c(Cl)cc(Cl)cc2c1N=NC(=S)NCC1CCCO1 (stereo not drawn)	n	x	x	n	x
O=C(NC1CCCCC1)C(c1ccc(C(F)(F)F)cc1)n1c(=O)c(-c2ccccc2)nc2ccccc21 (stereo not drawn)	x	n	n	n	n
Cc1ccc(O)c(-c2cc(C(=O)Nc3cccnc3)[nH]n2)c1	214.6	60.4	n	n	n
O=C(NN=Cc1c(O)ccc2ccccc12)c1ccc2c(c1)OCO2	n	n	n	n	n
CCN1[C@@H]2Cn3c(ccc(-c4cccc(F)c4)c3=O)[C@H]1[C@@H](C(=O)NCCCN(C)C)[C@@H]2CO	x	x	x	x	n
SMILES	MITF act	Wnt act	CFTR F508del cor	Env fusion inh	GSIS activator
COc1ccc2c(c1)[C@H]1[C@H](CO2)[C@H](c2ccccc2)[C@]2(C)C(=O)Nc3cc(OC)c(OC)cc3C(=O)N12	n	n	n	102	n
CN1C(=O)c2cc(NC(=O)c3cscn3)ccc2OC[C@@H]2O[C@@H](CC(=O)NCC3CC3)CC[C@@H]21	x	x	n	n	n
Cc1cccc([C@@H]2[C@@H]3C(=O)N(Cc4ccccc4)C(=O)[C@@H]3[C@]3(CC(C)C)C(=O)N(c4cccc(Cl)c4)C(=O)N23)c1	n	n	n	55.4	n
COc1ccc2oc(C(=O)Nc3nc(C)cs3)c(C)c2c1	n	51	n	x	n
COc1ccc(OCc2nnc3n2N=C(c2ccc(OC)cc2)CS3)cc1	x	n	n	n	44.7
COc1ccc(/C=C/C(=O)O)cc1COc1cccc(C)c1	n	x	x	n	47.0
CO/N=C/c1ccc(N2CCN(C(=O)c3ccc(Cl)cc3Cl)CC2)c([N+](=O)[O-])c1	n	x	x	78	x
O=C(NC(=S)Nc1ncccn1)c1ccc(F)cc1	101	n	n	n	n
COc1ccc(CN(C)C[C@H]2OCCCC[C@H](C)Oc3ccc(NS(=O)(=O)c4ccc(C)cc4)cc3C(=O)N([C@H](C)CO)C[C@@H]2C)cc1	x	x	n	n	n
COc1ccc(S(=O)(=O)Nc2ccc3c(c2)CC(=O)N([C@H](C)CO)C[C@H](C)[C@H](CN(C)S(=O)(=O)c2ccc(C)cc2)O3)cc1	x	x	n	99[16.7 µM]	n
O=C(C[C@@H]1C=C[C@H](NC(=O)c2ccncc2)[C@@H](CO)O1)Nc1ccc(-c2ccccc2)cc1	x	x	n	n	n
COc1cccc(S(=O)(=O)Nc2ccc3c(c2)OC[C@@H](C)NC[C@@H](C)[C@@H](OC)CN(C)C3=O)c1	x	x	n	n	n
CCCN1[C@H](C(=O)N2CCOCC2)[C@@H](CO)[C@@H]2Cn3c(ccc(-c4ccccc4)c3=O)[C@@H]21	x	x	x	x	n
Cn1c(C(=O)NCCc2c[nH]c3ccccc23)cc2sccc21	101	n	n	n	n
Cc1ccc(S(=O)(=O)N(C)C[C@H]2Oc3ccc(N(C)C)cc3CC(=O)N([C@H](C)CO)C[C@@H]2C)cc1	x	x	n	x	n
COc1cc(/C=C/C2=NNC(=O)CC2)cc(OC)c1OC	n	n	n	73.4	n
C[C@@H]1CN([C@@H](C)CO)C(=O)c2cc(C3=CCCC3)cnc2O[C@@H]1CN(C)Cc1ccc(C(=O)O)cc1	x	x	n	60[16.7 µM]	n
c1cncc(-c2nc(-c3ccc4c(c3)OCO4)cs2)c1	85	32	x	x	x
O=C(Nc1c2c(nn1-c1ccc(F)cc1)CS(=O)C2)c1ccco1 (stereo not drawn)	n	n	n	n	n
CCCCNc1ccc(C(F)(F)F)cc1S(=O)(=O)NCCc1ccc(F)cc1	n	n	n	72	n
CCCNC(=O)Nc1ccc2c(c1)C(=O)N(C)[C@H]1CC[C@H](CC(=O)NC)O[C@H]1CO2	x	x	n	n	n
O=C(C[C@H]1CC[C@@H](NC(=O)c2ccccc2)[C@H](CO)O1)NCc1ccc(Oc2ccccc2)cc1	x	x	n	66[16.7 µM]	n
C[C@@H]1CN([C@H](C)CO)C(=O)c2cc(-c3cccc(F)c3)cnc2O[C@H]1CN(C)C(=O)C1CCC1	x	x	n	n	n
CCn1c(O)c(/C=N/N=C/c2ccc(OC)cc2)c2cc(C3=NNC(=O)CC3)ccc21	n	n	n	n	65.0
CCCC(=O)Nc1c(C(=O)OCC)oc2ccccc12	n	n	n	n	41
COc1ccc(CN(C)C[C@@H]2OCCCC[C@@H](C)Oc3ccc(NC(=O)Cc4ccccc4)cc3C(=O)N([C@H](C)CO)C[C@@H]2C)cc1	x	x	n	n	n
CC(=O)N1[C@H](CO)[C@H](c2ccccc2)[C@@H]1CN(C(=O)c1ccccc1)C(C)C	x	x	n	x	n
Cc1cc(C(=O)NCc2cc(C)n(C)n2)sc1-c1ccccc1	n	x	x	56	x
